Assay outcomes from PubChem.
This is a sample that favours compounds with a hit; in the whole collection about 19% have one here.
TDP1 cell CPT = DT40-hTDP1 cell growth loss with CPT; 420,000 compounds, 12% hits; chicken DT40 Tdp1-/-;hTDP1 cells + 20 nM CPT, ATP luminescence, 48 h; Potency, µM (doses to about 46.2 µM), for inactives: top-dose activity change, negative = growth inhibition, usual class: inhibitors; AID 686979; note: potency is the fitted concentration of half-maximal effect; nearly all actives have a fitted effect of over 55% in size
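Cell growth measured by CellTiter-Glo luminescence after a minimum 48 h, 37 C compound exposure with 20 nM CPT in Tdp1-knockout DT40 cells stably expressing hTDP1, seeded 400/well; qHTS titration format.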
IL-1B inflam inh = inflammasome signaling inhibition, IL-1 beta readout; THP-1 LPS/ATP IL-1B secretion, AlphaLISA, 16 h; stronger effect = lower value; activity change, % at 57.5 µM; 360,000 compounds, 4.7% hits; in the data active = activity change below about -50%; inconclusive = mostly about -30% to -49%
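Secreted IL-1B measured by AlphaLISA bead assay after 16 h compound exposure of THP-1 cells; compounds (final up to 57.5 uM) added 1 h before LPS (250 ng/mL) and ATP (1.25 mM) stimulation; lower signal means less secretion.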
DT40 TDP1 no CPT = qHTS for Inhibitors of human tyrosyl-DNA phosphodiesterase 1 (TDP1): qHTS in cells in absence of CPT; DT40 Tdp1-/- hTDP1 cells, no CPT, ATP luminescence, 48 h; Potency, µM (top dose mostly 46.2 µM), without a hit: at the top dose activity change, negative = growth inhibition, hits mostly inhibitors; 420,000 compounds, 15% hits; AID 686978, 2013; note: potency is the fitted concentration of half-maximal effect; nearly all actives have a fitted effect of over 55% in size
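DT40 Tdp1-/-;hTDP1 cells, no CPT (DMSO vehicle only), 400 cells/well; compounds pin-transferred; ≥48 hr, 37 °C; CellTiter-Glo 30 min RT dark, luminescence read.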
Giardia kill = Giardia lamblia killing | Giardia lamblia trophozoite viability | 340,000 compounds, 0.15% hits | AID 540267 | activity change, % at 7.66 µM, hits read low; in the data active = activity change below about -80%; inconclusive = between about -30% and that limit;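 note: parasites exposed to compound for two days anaerobically before the ATP read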
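Trophozoites 100 cells/well + cpd; 48 hrs, 37 deg C, anaerobic. ATPLite 1-Step added, 15-30 min RT, luminescence read (ATP-based viability).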
TDP1 inh = inhibitors of human tyrosyl-DNA phosphodiesterase TDP1. Q9NUW8. recombinant TDP1, AlphaScreen DNA substrate cleavage. Potency, µM (titrated, usually from 130 µM), for inactives: at the top dose activity change, negative = inhibition, hits mostly inhibitors. 350,000 compounds, 0.28% hits. AID 485290; note: potency is the fitted concentration of half-maximal effect; nearly all actives have a fitted effect of over 40% in size
Target sequence (Q9NUW8 whole entry, looked up): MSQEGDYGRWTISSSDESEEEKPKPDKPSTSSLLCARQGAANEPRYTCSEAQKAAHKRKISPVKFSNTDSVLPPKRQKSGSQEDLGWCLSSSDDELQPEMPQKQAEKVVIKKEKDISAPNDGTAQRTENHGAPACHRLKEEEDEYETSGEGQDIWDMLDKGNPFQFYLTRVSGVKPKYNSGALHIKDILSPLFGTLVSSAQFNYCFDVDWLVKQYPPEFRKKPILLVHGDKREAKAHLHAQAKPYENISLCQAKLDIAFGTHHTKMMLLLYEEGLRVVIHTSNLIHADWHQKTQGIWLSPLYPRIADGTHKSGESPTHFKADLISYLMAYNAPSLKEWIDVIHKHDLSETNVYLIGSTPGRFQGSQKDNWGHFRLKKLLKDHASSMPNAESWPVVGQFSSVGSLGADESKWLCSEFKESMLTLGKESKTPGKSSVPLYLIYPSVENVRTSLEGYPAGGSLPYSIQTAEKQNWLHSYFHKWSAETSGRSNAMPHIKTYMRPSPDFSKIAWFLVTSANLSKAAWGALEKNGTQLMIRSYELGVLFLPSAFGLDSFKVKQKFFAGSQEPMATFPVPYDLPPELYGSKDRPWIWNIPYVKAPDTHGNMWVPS
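E. coli-derived human Tdp1, 1 nM final. Cpd preinc 15 min RT; substrate 15 nM final, 5 min RT; AS bead mix 10 ug/ml final, 10 min RT. Signal loss = tyrosine-FITC cleavage. No-enzyme wells = max signal.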
ELG1 repair inh = ELG1-dependent DNA repair inhibition | HEK293T ELG1-luciferase reporter, luminescence, 16 h; DNA damage induced by 5-fluorouridine | Potency, µM (top dose mostly 46.1 µM), without a hit: at the highest dose activity change, negative = inhibition, actives largely listed as inhibitors | 330,000 compounds, 2.3% hits; note: potency is the fitted concentration of half-maximal effect; nearly all actives have a fitted effect of over 55% in size
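Reporter activity after DNA damage by 5-fluorouridine is monitored. Compound-treated cells incubate 16 hr at 37 °C, then ONE-Glo is added for 30 min before luminescence reading.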
An asterisk follows results filed as active; [ ] = dose if it differs, or a comment. Unless noted, calls come from the whole dose curve; as a rule, active = well fitted curve in the direction sought with a large enough effect; inconclusive = small, poorly fitted or top-dose-only effect, or another doubt; inactive = no such curve, though single readings can be large; an effect the other way counts as inactive or inconclusive. % is set by controls: 0 for no effect and ±100 for the full control effect.

`Cc1ccc(CCc2nnc(SCC(=O)Nc3cccc(Cl)c3)n2-c2ccccc2)o1` gave TDP1 cell CPT inconclusive, IL-1B inflam inh 1, DT40 TDP1 no CPT 13µM*, Giardia kill 16, TDP1 inh 1% and ELG1 repair inh 6%.
`COC(=O)C1(C)NC(c2ccc(Cl)cc2)C2C(=O)N(c3ccccc3)C(=O)C21` (stereo unspecified) gave TDP1 cell CPT -7%, IL-1B inflam inh 3, DT40 TDP1 no CPT -9%, Giardia kill 36, TDP1 inh 3% and ELG1 repair inh 6%.
Screening CC(=O)Nc1ccc(NC(=O)CCc2ccc(C)o2)cc1 returned TDP1 cell CPT -2%, IL-1B inflam inh -7, DT40 TDP1 no CPT 2%, Giardia kill 14, TDP1 inh 4% and ELG1 repair inh 2%.
Screening CCOc1ccccc1NC(=O)C1CCCN1S(=O)(=O)c1ccccc1C(F)(F)F (stereo unspecified) returned TDP1 cell CPT 21µM*, IL-1B inflam inh 13, DT40 TDP1 no CPT 21µM*, Giardia kill 4, TDP1 inh -3% and ELG1 repair inh -24%.
`COc1cc(/C=N/NC(=O)c2cc(-c3cccs3)nc3ccccc23)ccc1O` gave TDP1 cell CPT 9.2µM*, IL-1B inflam inh 38, DT40 TDP1 no CPT 9.2µM*, Giardia kill -23, TDP1 inh 4% and ELG1 repair inh inconclusive.
COc1ccc(C(C)NC(=S)NCc2ccc(F)cc2)cc1 (stereo unspecified) was read as TDP1 cell CPT 18µM*, IL-1B inflam inh 22, DT40 TDP1 no CPT inconclusive, Giardia kill 3, TDP1 inh -2%[56.1 µM] and ELG1 repair inh 3%.
`Cc1ccc(-n2ncc(C(=O)NCCN3CCN(C)CC3)c2C2CCN(C(=O)OC(C)(C)C)CC2)cc1C` gave TDP1 cell CPT inconclusive, DT40 TDP1 no CPT inconclusive and TDP1 inh 4%.
For COC(=O)c1c(Cl)c2n3ccccc3c(C)c(-c3ccccc3)c-2c1C(=O)OC the results were TDP1 cell CPT inconclusive, IL-1B inflam inh -11, DT40 TDP1 no CPT 23µM*, Giardia kill 5, TDP1 inh -3% and ELG1 repair inh inconclusive.
`O=C(NC1CCCCC1)c1ccc(CSc2nc3ccncc3n2Cc2ccccc2F)cc1` gave TDP1 cell CPT inconclusive, DT40 TDP1 no CPT inconclusive and TDP1 inh 0%.
`COc1ccc(-c2nn3c(-c4ccc(F)cc4)nnc3s2)cc1` gave TDP1 cell CPT -28%, IL-1B inflam inh inconclusive, DT40 TDP1 no CPT inconclusive, Giardia kill -4, TDP1 inh -1% and ELG1 repair inh -20%.
For O=C(COC(=O)/C=C/c1ccccc1Cl)NC1CC1 the results were TDP1 cell CPT -3%, IL-1B inflam inh 0 and DT40 TDP1 no CPT -3%.
Screening CCCCNC(=O)C1(C)CCCCN1C(=O)c1ccc2ccccc2n1 (stereo unspecified) returned TDP1 cell CPT inconclusive, IL-1B inflam inh -6 and DT40 TDP1 no CPT inconclusive.
O=C1NC[C@@H](c2ccccc2)OC(=O)[C@@H](Cc2ccc(F)cc2)C/C=C\C[C@@H]1CC(=O)N(CCO)Cc1ccccc1 was read as TDP1 cell CPT inconclusive, IL-1B inflam inh -14, DT40 TDP1 no CPT 16µM*, Giardia kill 6, TDP1 inh 1% and ELG1 repair inh 21µM*.
Screening O=C(CNC(=O)c1ccccc1)OCc1cc(=O)n2nc(C3CC3)sc2n1 returned TDP1 cell CPT 7%, DT40 TDP1 no CPT -2% and TDP1 inh 8%.
COc1ccc(CCN2C(=O)c3ccccc3C2c2nnnn2-c2c(C)cccc2C)cc1OC (stereo unspecified) was read as TDP1 cell CPT 23µM*, IL-1B inflam inh 2 and DT40 TDP1 no CPT 12µM*.
Screening CCC1CC=CC2C1C(=O)N(Cc1ccccc1)C2c1ccc(OC)c(Cl)c1 (stereo unspecified) returned Giardia kill -25 and TDP1 inh 3%.
For COc1c(C)cccc1C(=O)Nc1ccc(N2CCN(C(=O)c3ccccc3C)CC2)cc1 the results were TDP1 cell CPT 16µM*, IL-1B inflam inh -106*, DT40 TDP1 no CPT 15µM*, Giardia kill -20, TDP1 inh 7% and ELG1 repair inh 10µM*.
For O=C(NC(=S)Nc1ccccc1)c1cc(-c2ccccc2)nc2ccccc12 the results were TDP1 cell CPT 29µM*, IL-1B inflam inh 24, DT40 TDP1 no CPT inconclusive, Giardia kill -7, TDP1 inh -7% and ELG1 repair inh -16%.
For CCSc1cnn(-c2ccccc2)c(=O)c1SCC the results were TDP1 cell CPT 7%, IL-1B inflam inh 6, DT40 TDP1 no CPT -10%, Giardia kill -8, TDP1 inh 5% and ELG1 repair inh -5%.
Screening COC(=O)C1=CN(c2ccc3c(c2)OCO3)C(N)=C(C#N)C1c1ccccc1 (stereo unspecified) returned TDP1 cell CPT 5.2µM*, IL-1B inflam inh -19 and DT40 TDP1 no CPT 5.8µM*.
For CN(C)/N=C/C=C1\CCC/C(=C\c2ccc(F)c(F)c2)C1=O the results were TDP1 cell CPT inconclusive, IL-1B inflam inh -106*, DT40 TDP1 no CPT 26µM*, Giardia kill -10, TDP1 inh 0% and ELG1 repair inh inconclusive.
Screening CCOc1ccc(NC(=O)C2CCN(c3nnc(-n4c(C)ccc4C)s3)CC2)cc1 returned TDP1 cell CPT 23µM*, DT40 TDP1 no CPT 13µM* and TDP1 inh -3%.
`Cc1cccc(OCC(=O)Nc2ccc3c(c2)nc(CCNC(=O)c2ccco2)n3C)c1` gave TDP1 cell CPT 23µM*, DT40 TDP1 no CPT -29% and TDP1 inh 5%.
Screening Cc1ccccc1CN1CCc2nnc(C(C)NC(=O)c3cc(F)ccc3F)n2CC1 (stereo unspecified) returned TDP1 cell CPT 17% and DT40 TDP1 no CPT 0%.
`Cc1cc(C)cc(NC(=O)C2CCCN(C(=O)c3cnn(-c4ccccc4)c3-n3cccc3)C2)c1` (stereo unspecified) gave TDP1 cell CPT 18µM*, DT40 TDP1 no CPT 18µM* and TDP1 inh 5%.
For CN(c1ccc(F)cc1)S(=O)(=O)c1ccc(Cl)c(C(=O)NCc2ccco2)c1 the results were TDP1 cell CPT inconclusive, IL-1B inflam inh 13, DT40 TDP1 no CPT inconclusive, Giardia kill 10, TDP1 inh 2% and ELG1 repair inh inconclusive.
`CN1CCN(c2ccccc2NC(=O)c2ccc(-c3cccc([N+](=O)[O-])c3)o2)CC1` gave TDP1 cell CPT inconclusive, IL-1B inflam inh 0, DT40 TDP1 no CPT 15µM*, Giardia kill 23, TDP1 inh 3% and ELG1 repair inh inconclusive.
`CCC(=O)N1N=C(c2cccs2)CC1c1ccc(OC)cc1` (stereo unspecified) gave TDP1 cell CPT 11%, IL-1B inflam inh 0, DT40 TDP1 no CPT -9%, Giardia kill 3 and ELG1 repair inh 21%.
